Compounds with a hit are over-represented: about 2% of the library has one in this group of screens.
TLR4-MyD88 BLA: TLR4-MyD88 interaction inhibition in cells; 200,000 tested, 0.18% active; inhibition, % at 8.4 µM; HeLa CL3-4 TLR4/MyD88 BLA complementation, FRET ratio; in the data active = inhibition above about 25%;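 note: 0% = vehicle and 100% = reference inhibitor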
TLR9-MyD88 inh: inhibitors of human TLR9-MyD88 binding | Q9NR96+Q99836 | CHO BLA complementation TLR9-MyD88, CCF4 FRET ratio | inhibition, % at 4.98 µM | 340,000 tested, 0.21% active;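 active = inhibition above the mean over all tested compounds plus 3 SD, cut at about 21% in these data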;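 note: 0% = DMSO only wells and 100% = clavulanate BLA inhibitor control wells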
B2AR ag: human beta-2 adrenergic receptor agonism by FAP; P07550; Am2.2-beta2AR cells, FAP receptor internalization, flow cytometry; response, % (test concentration not listed); 340,000 tested, 0.43% active; AID 504454;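 active = response above a set limit, near 3 SD of response in nonfluorescent compounds, cut at about 42% in these data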
Target sequence (P07550 whole entry, looked up): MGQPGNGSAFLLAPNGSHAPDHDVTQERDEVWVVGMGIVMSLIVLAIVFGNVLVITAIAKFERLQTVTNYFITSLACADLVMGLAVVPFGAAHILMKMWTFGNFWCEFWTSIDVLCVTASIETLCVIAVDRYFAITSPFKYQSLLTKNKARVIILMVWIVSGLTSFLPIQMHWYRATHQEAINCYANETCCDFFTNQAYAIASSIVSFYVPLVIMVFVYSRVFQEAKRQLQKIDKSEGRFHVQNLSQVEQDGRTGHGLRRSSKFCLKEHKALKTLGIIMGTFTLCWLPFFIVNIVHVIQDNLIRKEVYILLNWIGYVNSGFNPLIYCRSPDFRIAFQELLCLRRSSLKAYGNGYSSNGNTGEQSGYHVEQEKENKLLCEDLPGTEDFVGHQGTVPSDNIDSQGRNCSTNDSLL
ABHD5-PLIN5 inh: inhibitors of human ABHD5-perilipin-5 interaction; inhibition, % at 4 µM; Q00G26+Q8WTS1; 360,000 tested, 0.78% active; Split G. princeps luciferase complementation, luminescence, 4 h;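 active = inhibition above the mean inhibition across every tested compound plus 3 SD, cut at about 22% in these data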;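 note: 0% = DMSO only wells and the 100% control is not disclosed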
Granule exo inh: lytic granule exocytosis inhibition. TALL-104 LAMP-1 surface exposure, flow cytometry; cells stimulated with thapsigargin and PMA. inhibition, % at 10 µM. 360,000 tested, 0.66% active. AID 651702;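 active = inhibition above about 55%, limit read from the data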
NOD2-RIPK2 inh: NOD2-RIPK2 protein interaction inhibition | O43353 | CHO BLA complementation NOD2-RIPK2, CCF4 ratio | inhibition, % at 4.98 µM | 360,000 tested, 0.38% active | AID 624267; in the data active = inhibition above about 21%;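 note: 0% = vehicle only and 100% = reference blocker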
Numbers without * were called inactive.

CN(C)S(=O)(=O)c1cccc(-n2sc3ccccc3c2=O)c1 was read as TLR4-MyD88 BLA -19.8, TLR9-MyD88 inh 3.9, B2AR ag 1.7, ABHD5-PLIN5 inh 47.3*, Granule exo inh -1.1 and NOD2-RIPK2 inh -4.2.
`Cc1cc2nc(CN(C)C(=O)C3CCC(=O)N(C4CCCC4)C3)[nH]c2cc1C` (configuration not stated) gave TLR9-MyD88 inh 2.5, ABHD5-PLIN5 inh 7.6, Granule exo inh -5.4 and NOD2-RIPK2 inh -8.9.
For NC(=O)c1cnc(Cc2c[nH]c3ccccc23)c(I)c1 the results were ABHD5-PLIN5 inh 6.2, Granule exo inh 0.7 and NOD2-RIPK2 inh 6.3.
Cc1cccc(N2CCN(C(=O)Cn3sc4nc(C)cc(C)c4c3=O)CC2C)c1 (configuration not stated) was read as TLR4-MyD88 BLA -6.5, TLR9-MyD88 inh 16.3, B2AR ag 28.6, ABHD5-PLIN5 inh 82.4*, Granule exo inh 6.6 and NOD2-RIPK2 inh 22.9*.
`COc1ccc(/C=C/c2cc(C(F)(F)F)[nH]c(=O)n2)cc1OC` gave TLR4-MyD88 BLA 11.5, B2AR ag 4.5, ABHD5-PLIN5 inh 22.3*, Granule exo inh 8.5 and NOD2-RIPK2 inh 1.2.
Screening Cc1ccc(OCC(=O)NNC(=O)C2CCN(c3nccc(C)n3)CC2)cc1 returned TLR4-MyD88 BLA 6.8, TLR9-MyD88 inh 0.1, B2AR ag 105.0*, ABHD5-PLIN5 inh 8.8, Granule exo inh -1.9 and NOD2-RIPK2 inh 5.7.
Screening CCCCCCNC(=O)O[C@H]1Cn2c(=O)ccc(=O)n2[C@@H]2CN(S(=O)(=O)c3ccc(C)cc3)C[C@]12O returned TLR9-MyD88 inh 5.5, ABHD5-PLIN5 inh 22.6*, Granule exo inh 7.1 and NOD2-RIPK2 inh 1.9.
`CC(C)(C)c1nnc(N/N=C/c2ccc(Br)cc2)n(N)c1=O` gave TLR4-MyD88 BLA -14.6, TLR9-MyD88 inh 10.5, B2AR ag 69.6*, ABHD5-PLIN5 inh -5.3, Granule exo inh -4.9 and NOD2-RIPK2 inh -6.9.
Screening CCC/C(C#Cc1cc(OC)cc(OC)c1)=C1/c2ccccc2C(=O)N1c1ccccc1 returned TLR9-MyD88 inh -4.4, B2AR ag -4.3, ABHD5-PLIN5 inh -15.1, Granule exo inh 1.2 and NOD2-RIPK2 inh 0.7.
`CC(=O)N(c1ccccc1C)C1CCCC1` gave TLR4-MyD88 BLA 1.2, TLR9-MyD88 inh -11.0, B2AR ag -6.3, ABHD5-PLIN5 inh -6.0, Granule exo inh -8.6 and NOD2-RIPK2 inh -3.3.
O=[N+]([O-])c1ccc(Nc2c3ccccc3nc3ccccc23)cc1 was read as TLR4-MyD88 BLA 14.3, TLR9-MyD88 inh -12.2, B2AR ag -6.3, ABHD5-PLIN5 inh -8.4, Granule exo inh 10.8 and NOD2-RIPK2 inh -15.3.
Screening N#Cc1c(NC(=O)c2ccccc2Cl)n(Cc2ccccc2)c2nc3ccccc3nc12 returned TLR4-MyD88 BLA -3.5, TLR9-MyD88 inh -8.5, B2AR ag -5.3, ABHD5-PLIN5 inh -42.6, Granule exo inh 104.4* and NOD2-RIPK2 inh 1.5.
Screening C=CCSc1nc2ccccc2n1C(=O)/C=C/c1ccc(OC)c(OC)c1 returned TLR4-MyD88 BLA -1.4, TLR9-MyD88 inh 0.5, B2AR ag 34.3, ABHD5-PLIN5 inh 9.3, Granule exo inh -2.8 and NOD2-RIPK2 inh 1.9.
`COC(=O)[C@]12CCCCC=C1N(Cc1ccc3c(c1)OCO3)C(=O)[C@H](CC(=O)NCCCN1CCCC1=O)C2` gave ABHD5-PLIN5 inh 11.7, Granule exo inh 10.3 and NOD2-RIPK2 inh -11.3.
Cc1ccc(-n2c(-c3ccc(Br)cc3)c[n+]3c2CCc2ccc4cccnc4c2-3)cc1 was read as TLR4-MyD88 BLA 23.2, TLR9-MyD88 inh -5.4, B2AR ag -5.5, ABHD5-PLIN5 inh 20.4, Granule exo inh 72.5* and NOD2-RIPK2 inh 19.1.
Screening Nc1sccc1C(=O)NC1CC1 returned ABHD5-PLIN5 inh -19.0, Granule exo inh -1.2 and NOD2-RIPK2 inh -9.3.
Cc1ccc(NC(=S)N(CCCN2CCCC2)Cc2cccn2Cc2ccc(Cl)cc2)cc1C was read as TLR4-MyD88 BLA -9.6, TLR9-MyD88 inh 4.3, B2AR ag 35.5, ABHD5-PLIN5 inh 13.8, Granule exo inh 80.6* and NOD2-RIPK2 inh 13.8.
`O=C1S/C(=C\c2ccc(N3CCOCC3)o2)C(=O)N1Cc1c(F)cccc1Cl` gave TLR4-MyD88 BLA 1.5, TLR9-MyD88 inh 7.7, B2AR ag -243.6, ABHD5-PLIN5 inh 16.8, Granule exo inh 87.7* and NOD2-RIPK2 inh -4.1.

Screening results as filed in PubChem BioAssay.
